# PubChem BioAssay
# The source made the active and inactive calls.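 The calls were made as follows, unless noted: active = inhibition of the reporter signal at or above 50%; inactive = inhibition below 50%.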
# Columns and labels:
# [1] = inhibitors of TNFa-induced NFkB p65 translocation, primary screen, imaging, HUVEC, MLSMR starter and 10KST1 sets (AID 438;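 active = inhibition above 20% together with a positive visual image hit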;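 also: compound added about 3h40 before a 20 min TNFalpha stimulation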;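 as to inhibition: signal is the nuclear over cytoplasmic p65 intensity ratio per well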); conditions: HUVEC TNFa-induced p65 nuclear translocation; cell count: measured here: nuclei count (cytotoxicity indicator), at 2.08 µM; inhibition: at 2 µM, stronger effect = higher value, 0% TNFa-plus-vehicle, 100% no-TNFa wells
# [2] = reduction of polyQ htt aggregates in cells – imaging, exon1htt(103Q)mCFP cells, high-content imaging, primary screen (AID 483;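 active = visual image review flags a hit and inhibition of aggregation exceeds 20%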;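 also: compound exposure lasted 3 days before fixation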;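 as to nuclei count: percent of the per-plate median nuclei count of sample wells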); conditions: exon1htt(103Q)mCFP cell line, aggregate imaging, at 2 µM; inhibition of aggregation: stronger effect = higher value; nuclei count: measured here: cell count, toxicity
# [3] = endothelial E-selectin expression blockers – imaging, HUVEC, immunofluorescence, MLSMR starter and 10KST1 sets, primary screen (AID 487;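 active = visually confirmed hit in the image check and inhibition above 20%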;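 as to inhibition: signal is fraction of cell area covered by stained E-selectin grains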;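 as to nuclei count: 100% = median nuclei count of all wells on the same plate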); conditions: HUVEC TNFalpha-induced E-selectin immunofluorescence imaging, at 2 µM; inhibition: stronger effect = higher value; nuclei count: measured here: cell number, toxicity
# [4] = target: Voltage-gated potassium channel subunit beta-2 (Rattus norvegicus) (UniProt P62483); experiment: inhibitors of rat Kvbeta2 reductase activity – biochemical, NADPH fluorescence, primary screen (AID 622;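 active = fluorescence slope higher than the sample average by over 3 SD, cut at about -0.22 in these data, passing the limit was not always enough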;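 also: slope of raw intensity against log time taken from 70 to 1610 s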); conditions: recombinant KvBeta, 4-cyanobenzaldehyde reduction, at 10 µM, stronger effect = higher value
# Voltage-gated potassium channel subunit beta-2 (Rattus norvegicus), sequence (P62483 whole entry, looked up): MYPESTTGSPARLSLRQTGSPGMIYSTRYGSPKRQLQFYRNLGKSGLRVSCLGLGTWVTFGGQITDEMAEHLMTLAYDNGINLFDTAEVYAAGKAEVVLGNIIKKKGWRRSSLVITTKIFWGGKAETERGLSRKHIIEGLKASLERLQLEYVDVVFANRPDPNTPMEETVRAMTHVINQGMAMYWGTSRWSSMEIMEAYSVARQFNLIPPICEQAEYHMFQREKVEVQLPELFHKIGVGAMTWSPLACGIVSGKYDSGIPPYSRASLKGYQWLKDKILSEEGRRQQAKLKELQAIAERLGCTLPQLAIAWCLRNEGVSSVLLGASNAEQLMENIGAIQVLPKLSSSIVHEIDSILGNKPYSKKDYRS
# [5] = target: Voltage-gated potassium channel subunit beta-2 (Rattus norvegicus) (UniProt P62483); experiment: enhancers of rat Kvbeta2 NADPH turnover – biochemical, NADPH fluorescence, primary screen (AID 623;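 active = NADPH fluorescence slope more negative than the mean of all samples by about 3 SD, 99.7% confidence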;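 also: fluorescence intensity change per second fitted from 20 to 320 s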); conditions: Recombinant KvBeta, NADPH fluorescence decrease slope, 10 min; at 10 µM; stronger effect = lower value
# [6] = target: Alpha-2C adrenergic receptor (Homo sapiens) (UniProt P18825); experiment: compounds altering alpha2C-coupled GIRK flux – cell-based, HEK293 alpha2C/GIRK1/2, thallium flux, primary screen (AID 624;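 active = fluorescence slope after compound addition differing from the mean of all screened samples at 99.7% confidence, in either direction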;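 also: slope of fluorescence ratio to pre-addition baseline per second over 15 to 24 s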); conditions: thallium flux BTC fluorescence, at 10 µM, actives lie on both sides
# Alpha-2C adrenergic receptor (Homo sapiens), sequence (P18825 whole entry, looked up): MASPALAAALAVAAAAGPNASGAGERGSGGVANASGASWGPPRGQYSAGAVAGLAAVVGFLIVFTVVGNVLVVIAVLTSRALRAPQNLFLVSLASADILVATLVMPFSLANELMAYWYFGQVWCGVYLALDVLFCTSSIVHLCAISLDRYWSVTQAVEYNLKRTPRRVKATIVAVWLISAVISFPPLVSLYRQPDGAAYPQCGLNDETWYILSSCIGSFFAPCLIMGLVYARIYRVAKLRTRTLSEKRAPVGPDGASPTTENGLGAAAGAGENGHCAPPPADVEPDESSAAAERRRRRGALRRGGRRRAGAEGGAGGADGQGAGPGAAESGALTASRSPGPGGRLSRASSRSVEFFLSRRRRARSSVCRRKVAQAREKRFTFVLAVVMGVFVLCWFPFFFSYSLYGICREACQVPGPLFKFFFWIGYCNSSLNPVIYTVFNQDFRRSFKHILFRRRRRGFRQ
# [7] = blockers of RIG-like receptor reporter activation – cell-based, Sendai virus stimulus, luciferase, 10K MLSCN set, TLR/RLR signaling modifier project, primary screen (AID 602276;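 active = inhibition at or above 50% at 10 µM; inactive = inhibition below 50%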;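 also: firefly luciferase from ISG56 promoter only with Renilla not read in this screen; 0% = Sendai virus plus DMSO and 100% = medium plus DMSO without virus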); conditions: HEK293 RL24 IRF3 luciferase reporter, at 10 µM, stronger effect = higher value
# [8] = TLR3 IRF3 reporter activation blockers – cell-based, poly I:C stimulus, luciferase, 10K MLSCN set, primary screen (AID 602277); conditions: HEK293-TLR3 RL24 IRF3 luciferase reporter, at 10 µM, stronger effect = higher value
smiles,measurement,setting,value
Cc1ccc(C)c(N2CCN(C(=O)c3cc4ccccn4n3)CC2)c1,cell count,[1],584
same,inhibition,[1],-2.9% (inactive)
same,inhibition of aggregation,[2],-16.9% (inactive)
same,nuclei count,[2],103%
same,inhibition,[3],-31.8% (inactive)
same,nuclei count,[3],118%
same,fluorescence slope,[4],-0.615 (inactive)
same,NADPH fluorescence slope,[5],-2.1e-05 (inactive)
same,slope,[6],0.00707 (inactive)
same,inhibition,[7],-3.21% (inactive)
same,inhibition,[8],21.6% (inactive)
COCC(=O)Nc1c(C(=O)Nc2ccccc2OC)oc2ccccc12,cell count,[1],602
same,inhibition,[1],-5.9% (inactive)
same,inhibition of aggregation,[2],11.9% (inactive)
same,nuclei count,[2],99.1%
same,inhibition,[3],2.5% (inactive)
same,nuclei count,[3],60.9%
same,fluorescence slope,[4],-0.318 (inactive)
same,NADPH fluorescence slope,[5],1.2e-05 (inactive)
same,slope,[6],0.00625 (inactive)
same,inhibition,[7],-4.76% (inactive)
same,inhibition,[8],11.5% (inactive)
CC1/C(=N/O)C(CN(C)C)C2CC1C2(C)C (centres undefined),cell count,[1],347
same,inhibition,[1],-2.5% (inactive)
same,inhibition of aggregation,[2],7.8% (inactive)
same,nuclei count,[2],30.1%
same,inhibition,[3],13.2% (inactive)
same,nuclei count,[3],101%
same,fluorescence slope,[4],-0.592 (inactive)
same,NADPH fluorescence slope,[5],1.8e-05 (inactive)
same,slope,[6],0.0062 (inactive)
same,inhibition,[7],3% (inactive)
same,inhibition,[8],11.5% (inactive)
O=C(Nc1cnn(Cc2ccc(F)cc2)c1)c1cnccn1,cell count,[1],582
same,inhibition,[1],-17% (inactive)
same,inhibition of aggregation,[2],-7.5% (inactive)
same,nuclei count,[2],109%
same,inhibition,[3],-94.9% (inactive)
same,nuclei count,[3],120%
same,fluorescence slope,[4],-0.504 (inactive)
same,NADPH fluorescence slope,[5],-4.3e-05 (inactive)
same,slope,[6],0.00522 (inactive)
same,inhibition,[7],4.25% (inactive)
same,inhibition,[8],8.05% (inactive)
CN(CC(=O)Nc1nccs1)S(=O)(=O)c1ccc(F)cc1,cell count,[1],352
same,inhibition,[1],-6.5% (inactive)
same,inhibition of aggregation,[2],-4.8% (inactive)
same,nuclei count,[2],110%
same,inhibition,[3],-35.4% (inactive)
same,nuclei count,[3],101%
same,fluorescence slope,[4],-0.465 (inactive)
same,NADPH fluorescence slope,[5],-9.5e-06 (inactive)
same,slope,[6],0.00636 (inactive)
same,inhibition,[7],-24.4% (inactive)
same,inhibition,[8],1.06% (inactive)
C=CCOc1ccc(C2/C(=C(\O)c3c(C)[nH]c(C(=O)OC)c3C)C(=O)C(=O)N2CCN(C)C)cc1 (centres undefined),cell count,[1],462
same,inhibition,[1],0.5% (inactive)
same,inhibition of aggregation,[2],-6.9% (inactive)
same,nuclei count,[2],99.7%
same,inhibition,[3],-96.2% (inactive)
same,nuclei count,[3],118%
same,fluorescence slope,[4],-0.536 (inactive)
same,NADPH fluorescence slope,[5],-1.1e-05 (inactive)
same,slope,[6],0.00355 (inactive)
same,inhibition,[7],13.2% (inactive)
same,inhibition,[8],26.6% (inactive)
CCCS(=O)(=O)Nc1c(C(=O)O)[nH]c2ccccc12,cell count,[1],665
same,inhibition,[1],-11.9% (inactive)
same,inhibition of aggregation,[2],-26.1% (inactive)
same,nuclei count,[2],108%
same,inhibition,[3],-79.9% (inactive)
same,nuclei count,[3],147%
same,fluorescence slope,[4],-0.415 (inactive)
same,NADPH fluorescence slope,[5],-3.3e-05 (inactive)
same,slope,[6],0.00314 (inactive)
same,inhibition,[7],12.6% (inactive)
same,inhibition,[8],29% (inactive)
O=C(c1cccc(F)c1)N1CCc2ccccc21,cell count,[1],490
same,inhibition,[1],3.5% (inactive)
same,inhibition of aggregation,[2],-1.6% (inactive)
same,nuclei count,[2],107%
same,inhibition,[3],-9.7% (inactive)
same,nuclei count,[3],114%
same,fluorescence slope,[4],-0.478 (inactive)
same,NADPH fluorescence slope,[5],-1.8e-05 (inactive)
same,slope,[6],0.0055 (inactive)
same,inhibition,[7],0.0423% (inactive)
same,inhibition,[8],27.3% (inactive)
N#Cc1c(NCc2ccccc2)ccnc1NCc1cccnc1,cell count,[1],720
same,inhibition,[1],2.9% (inactive)
same,inhibition of aggregation,[2],-8.3% (inactive)
same,nuclei count,[2],104%
same,inhibition,[3],67.5% (active)
same,nuclei count,[3],80.8%
same,fluorescence slope,[4],-0.288 (inactive)
same,NADPH fluorescence slope,[5],-6.2e-05 (inactive)
same,slope,[6],0.00541 (inactive)
same,inhibition,[7],-0.363% (inactive)
same,inhibition,[8],-44.8% (inactive)
CCOc1ccc(C(=O)N2CCN(c3ccccc3)CC2)cc1OCC,cell count,[1],196
same,inhibition,[1],-16.9% (inactive)
same,inhibition of aggregation,[2],20.3% (inactive)
same,nuclei count,[2],97.1%
same,inhibition,[3],-17.5% (inactive)
same,nuclei count,[3],100%
same,fluorescence slope,[4],-0.561 (inactive)
same,NADPH fluorescence slope,[5],9.3e-05 (inactive)
same,slope,[6],0.00618 (inactive)
same,inhibition,[7],16% (inactive)
same,inhibition,[8],9.44% (inactive)
COc1cc(S(=O)(=O)N2CCC(N3CCCCC3)CC2)ccc1-n1cnnn1,cell count,[1],351
same,inhibition,[1],6.9% (inactive)
same,inhibition of aggregation,[2],14.1% (inactive)
same,nuclei count,[2],89.1%
same,inhibition,[3],-20.4% (inactive)
same,nuclei count,[3],102%
same,fluorescence slope,[4],-0.593 (inactive)
same,NADPH fluorescence slope,[5],-7.9e-06 (inactive)
same,slope,[6],0.00492 (inactive)
same,inhibition,[7],-9.28% (inactive)
same,inhibition,[8],3.24% (inactive)
Cc1cccc2cc(C#N)c(SCCN3CCCCC3)nc12,cell count,[1],413
same,inhibition,[1],-7.1% (inactive)
same,inhibition of aggregation,[2],-42.5% (inactive)
same,nuclei count,[2],108%
same,inhibition,[3],-46.6% (inactive)
same,nuclei count,[3],108%
same,fluorescence slope,[4],-0.334 (inactive)
same,NADPH fluorescence slope,[5],-4.3e-05 (inactive)
same,slope,[6],0.00498 (inactive)
same,inhibition,[7],13.4% (inactive)
same,inhibition,[8],99% (active)
Cn1c(NC(=O)c2ccccc2NC(=O)C(C)(C)C)nc2ccccc21,cell count,[1],704
same,inhibition,[1],-3.2% (inactive)
same,inhibition of aggregation,[2],11.9% (inactive)
same,nuclei count,[2],98.3%
same,inhibition,[3],-10.7% (inactive)
same,nuclei count,[3],126%
same,fluorescence slope,[4],-0.163 (active)
same,NADPH fluorescence slope,[5],5.8e-06 (inactive)
same,slope,[6],0.00774 (inactive)
same,inhibition,[7],1.78% (inactive)
same,inhibition,[8],-25.9% (inactive)
Cc1cccc(Cn2c(SCCN3CCCCC3)nc3c2c(=O)[nH]c(=O)n3C)c1,cell count,[1],497
same,inhibition,[1],6.4% (inactive)
same,inhibition of aggregation,[2],-13.5% (inactive)
same,nuclei count,[2],82.4%
same,inhibition,[3],1.7% (inactive)
same,nuclei count,[3],95.1%
same,fluorescence slope,[4],-0.442 (inactive)
same,NADPH fluorescence slope,[5],3.2e-05 (inactive)
same,slope,[6],0.00451 (inactive)
same,inhibition,[7],-12% (inactive)
same,inhibition,[8],3.02% (inactive)
